Data taken from PubChem BioAssay (Tox21).
Unmarked numbers belong to inactive results. The source made the active and inactive calls. Calls follow the shape of the dose curve; as a rule, active = well fitted curve in the direction sought with a large enough effect in the repeat runs; inconclusive = weak or mixed curves; inactive = flat fitted curve, though single readings scatter.
% is scaled to controls: 0 for no effect and ±100 for the full control effect.

Test: qHTS assay to test for compound auto fluorescence at 590 nm (red) in HepG2 cells (AID 720674)
Conditions: HepG2 autofluorescence, red 540/590 nm, 1 h; series mostly up to 91.3 µM; fluorescence, relative to Rose Bengal: at the top concentration
Source text: U.S. Tox21 Program National Center for Advancing Translational Sciences [NCATS] NIH Chemical Genomics Center [NCGC] U.S. Environmental Protection Agency [EPA] National Institutes of Environmental Health Sciences [NIEHS] National Toxicology Program [NTP] U.S. Food and Drug Administration [FDA] Tox21 Assay Overview: Compound auto fluorescence often interferes with screening of the compound library against various biological targets and signaling pathways. Some of these compounds may have fluorophoric properties. Such properties may interfere with the assay outputs resulting in false positives and/or negatives. To decrease such complications and ensure the compound activities are relevant in terms of biological response, the Tox21 10K compound library was screened for auto fluorescence. From the fluorophores used as reporter signals in our screening assays, the auto fluorescence equivalencies of compounds against three fluorophores have been evaluated: Triamterene, Fluorescein and Rose Bengal sodium for blue, green and red fluorescence, respectively. The fluorescence intensities were measured using Excitation/Emission wavelengths at 405/460nm, 485/535nm and 540/590nm for blue, green and red labels, respectively. This assay includes the red fluorescence data.
Tox21 Assay Protocol Summary: 2,000 HepG2 cells in 5 uL of culture medium (MEM containing 10% FBS) per well were dispensed into black wall/clear bottom 1536-well plates using a Multidrop Combi Dispenser (ThermoFisher Scientific, Waltham, MA). The assay plates were incubated overnight at 37 C to allow cell attachment to the well bottom, followed by the transfer of 23 nL compound or DMSO vehicle by a pintool work station (Kalypsys , San Diego, CA). After the assay plates were incubated for 1 hr at 37 C and 5% CO2, fluorescence intensities in the assay plates were measured by an Envision (PerkinElmer, Shelton, CT) plate reader using three labels for measuring blue, green and red fluorescence at […] 460, 535 and 590 nm respectively.
With O=C(O)Cc1cn(-c2ccccc2)nc1-c1ccc(Cl)cc1 the “fluorescence, relative to Rose Bengal” value was -0.64% [at 46 µM].
For OCCN(CCO)c1cccc(Cl)c1, the “fluorescence, relative to Rose Bengal” value was -0.0072%.
For CCC(C)NC(N)=O (stereo not given), the “fluorescence, relative to Rose Bengal” value was -0.295%.
In the case of COc1cc2c(cc1OC)[C@@H]1CC(=O)[C@@H](CC(C)C)CN1CC2, the “fluorescence, relative to Rose Bengal” value is reported as 0.508% [at 46 µM].
For CCN(C)C(=O)Oc1cccc([C@H](C)N(C)C)c1, the “fluorescence, relative to Rose Bengal” value was 0.546% [at 46 µM].
With Nc1ccc2cc(S(=O)(=O)O)cc(O)c2c1 the “fluorescence, relative to Rose Bengal” value was -0.0471%.
With C[Si](C)(C)C the “fluorescence, relative to Rose Bengal” value was 0.15%.
In the case of CCCC(=O)C(C)=O, the “fluorescence, relative to Rose Bengal” value is reported as -0.0004%.
In the case of CC(=O)N[C@@H](CCC(=O)O)C(=O)O, the “fluorescence, relative to Rose Bengal” value is reported as 0.491% [at 46 µM].
In the case of COc1nccnc1NS(=O)(=O)c1ccc(N)cc1, the “fluorescence, relative to Rose Bengal” value is reported as -0.176% [at 46 µM].
In the case of CCOCCOCCOCC, the “fluorescence, relative to Rose Bengal” value is reported as 0.0162%.
For CC(C)(C)OC(=O)c1ccc(O)cc1, the “fluorescence, relative to Rose Bengal” value was -0.0579%.
With COc1ccc(OC)c(Cl)c1 the “fluorescence, relative to Rose Bengal” value was -0.138%.
For Cc1nc2n(c(=O)c1CCN1CCC(c3noc4cc(F)ccc34)CC1)CCC[C@H]2O, the “fluorescence, relative to Rose Bengal” value was 0.188% [at 46 µM].
With OCCCCC(O)CO (stereo not given) the “fluorescence, relative to Rose Bengal” value was 0.0469%.
With Brc1ccc(-c2ccccc2)cc1 the “fluorescence, relative to Rose Bengal” value was 0.142%.
With CCCOC(=O)C(C)O (stereo not given) the “fluorescence, relative to Rose Bengal” value was -0.0172% [at 95.7 µM].
In the case of CC(N)C(=O)OC(C)(C)Cc1ccc(Cl)cc1 (stereo not given), the “fluorescence, relative to Rose Bengal” value is reported as -0.618% [at 46 µM].
With C=C(C)C(=O)OCc1ccccc1 the “fluorescence, relative to Rose Bengal” value was -0.405%.
For CC(C)NCC(O)COc1cccc2[nH]ccc12 (stereo not given), the “fluorescence, relative to Rose Bengal” value was 0.118% [at 46 µM].
In the case of O=C(c1ccc(O)cc1)c1ccc(O)c(O)c1O, the “fluorescence, relative to Rose Bengal” value is reported as 0.0834%.
In the case of c1ccc2nccnc2c1, the “fluorescence, relative to Rose Bengal” value is reported as 0.019% [at 95.7 µM].
With C[Si](C)=O the fluorescence, relative to Rose Bengal was -0.082% [at 9.17 µM].
In the case of COC(=O)c1ccccc1C(=O)c1ccc(OCCN2CCCCC2)cc1, the “fluorescence, relative to Rose Bengal” value is reported as -0.333% [at 46 µM].
In the case of O=C(OCc1ccccc1)C(=O)OCc1ccccc1, the “fluorescence, relative to Rose Bengal” value is reported as -0.0222%.
In the case of CC(C)(C)c1n[nH]c(=S)n(N)c1=O, the “fluorescence, relative to Rose Bengal” value is reported as -0.104%.
With C=C1CC/C=C(\C)CC[C@@H]2[C@@H]1CC2(C)C the “fluorescence, relative to Rose Bengal” value was 0.0267%.
For O=Cc1ccc(Cl)c(Cl)c1, the “fluorescence, relative to Rose Bengal” value was -0.189% [at 95.7 µM].
For Nc1ccc(S(=O)(=O)Nc2ccc(Cl)nn2)cc1, the outcome was “inactive”.
In the case of CCCCN, the “fluorescence, relative to Rose Bengal” value is reported as -0.0505% [at 46 µM].
For CC(=O)Nc1ccc(S(=O)(=O)Nc2ccc([N+](=O)[O-])cc2)cc1, the “fluorescence, relative to Rose Bengal” value was 0.285% [at 46 µM].
With CCCCNC1CC(C)(C)NC(C)(C)C1 the “fluorescence, relative to Rose Bengal” value was 0.259%.
With CC(C)C[C@H](NC(=O)CNC(=O)[C@H](Cc1ccc(O)cc1)NC(=O)[C@H](CO)NC(=O)[C@H](Cc1c[nH]c2ccccc12)NC(=O)[C@H](Cc1cnc[nH]1)NC(=O)[C@@H]1CCC(=O)N1)C(=O)N[C@@H](CCCN=C(N)N)C(=O)N1CCC[C@H]1C(=O)NCC(N)=O (stereo in doubt) the “fluorescence, relative to Rose Bengal” value was 0.0007% [at 46 µM].
For C[C@H](CCC(=O)O)[C@H]1CC[C@H]2[C@@H]3C(=O)C[C@@H]4CC(=O)CC[C@]4(C)[C@H]3CC(=O)[C@]12C, the “fluorescence, relative to Rose Bengal” value was 0.67% [at 46 µM].
Work on O=C(NCC(O)CO)c1c(I)c(C(=O)NCC(O)CO)c(I)c(N(CCO)C(=O)CO)c1I (stereo not given) yielded a fluorescence, relative to Rose Bengal of -0.211% [at 18.6 µM].
In the case of COC(=O)[C@@H]1[C@H]2C[C@H]3c4[nH]c5ccccc5c4CCN3C[C@@H]2CC[C@@H]1O, the “fluorescence, relative to Rose Bengal” value is reported as -0.354% [at 46 µM].
In the case of CCNC(=O)C1CC(C)CCC1C(C)C (stereo not given), the “fluorescence, relative to Rose Bengal” value is reported as 0.0414%.
Compound Cc1cc2cc3c(C)cc(=O)oc3c(C)c2o1 has a fluorescence, relative to Rose Bengal of 0.738% [at 18.6 µM].
In the case of COc1ccc(Br)c(C)c1, the “fluorescence, relative to Rose Bengal” value is reported as -0.0824%.
For CC(=O)c1ccc2c(c1)Cc1ccccc1-2, the “fluorescence, relative to Rose Bengal” value was -0.0131%.
